Eight compounds from PubChem BioAssay (Tox21) can be followed below.

Molecules are shown by their SMILES. Values joined by “and” are separate entries in the source; they are usually repeats but may differ in a detail not shown here. Equal values may be shown once. Records with an inconclusive call do not appear. The source holds several records for some structures; these can differ, active in one and inactive in another. Active and inactive are the calls of the source. Unless noted, calls come from the whole dose curve.

The nature of test [1]: Nuclear factor erythroid 2-related factor 2/antioxidant responsive element (Nrf2/ARE) small molecule agonists: qHTS cell viability counter screen in human keratinocytes (AID 1919968; active = well fitted curve in the direction sought with a large enough effect in the repeat runs; an effect the other way counts as inactive or inconclusive; note: nearly all actives have a fitted effect of over 55% in size; note: potency is the fitted concentration of half-maximal effect). A digest of the protocol:
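CellTiter-Fluor fluorescence, read 1 h after reagent, gave viability in the same wells as the ARE-luciferase assay. KeratinoSens cells (1,500/well) had 23 h compound exposure at 37 C/5% CO2 following 5 h plating.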
For orientation: qHTS replaces the single test concentration by a dilution series.

The nature of test [2]: Nuclear factor erythroid 2-related factor 2/antioxidant responsive element (Nrf2/ARE) small molecule agonists: luciferase reporter gene qHTS assay in human keratinocytes (AID 1919969). Note: nearly all actives have a fitted effect of over 35% in size. Note: potency is the fitted concentration of half-maximal effect.
Test [3] has as its target Gonadotropin-releasing hormone receptor (Homo sapiens) (UniProt P30968). Put plainly: Human gonadotropin-releasing hormone receptor (GnRHR) small molecule agonists, calcium flux assay in GnRHR-HEK293 cells (AID 1920063). Note: nearly all actives have a fitted effect of over 35% in size. In a few lines:
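Agonist mode: compounds at 15 concentrations, in triplicate, went onto calcium dye-loaded GnRHR-HEK293 cells. Intracellular calcium was then followed as 480/540 nm fluorescence at 1 s intervals over 3 min.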

Test [4] concerns the target KiSS-1 receptor (Homo sapiens) (UniProt Q969F8). The test is described as follows: Human kisspeptin (KISS1R) small molecule agonists, calcium flux assay in KISS1R-HEK293 cells (AID 1920064; active = well fitted curve in the direction sought with a large enough effect in the repeat runs; an effect the other way counts as inactive or inconclusive). In a few lines: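 Agonist mode: intracellular calcium rise tracked at 1 s intervals over 3 min (480/540 nm) immediately after compound addition to dye-loaded KISS1R-HEK293 stable cells. Each compound tested at 15 concentrations in triplicate.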
A general note: Calcium flux is commonly read through the fluorescence of an indicator in the cells.

Test [5] is described as follows: G protein-coupled receptor (GPCR) small molecule agonists, calcium flux assay: HEK293 wild type cell line counter screen (AID 1920065). A digest of the protocol:
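Calcium flux counter screen: compound added in agonist mode at 15 concentrations in triplicate to dye-loaded parental HEK293 cells. Fluorescence (480/540) read kinetically for 3 min; ATP served as positive control.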

Test [6] can be described thus: p53 small molecule agonists, cell-based qHTS assay with human liver microsomes: qHTS cell viability counter screen (AID 1963579). Note: nearly all actives have a fitted effect of over 45% in size. Note: potency is the fitted concentration of half-maximal effect. In a few lines: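 p53RE-bla cells (4,000/well) were pre-incubated 5 h at 37 C, then given compounds in DMSO plus human liver microsomes (0.5 mg/mL final) and NADPH (0.5 mg/mL final) for 16 h at 37 C. Viability was read by CellTiter-Glo luminescence.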

Test [7] in a line: p53 small molecule agonists, cell-based qHTS assay with rat liver microsomes: qHTS cell viability counter screen (AID 1963580). Note: nearly all actives have a fitted effect of over 45% in size. Note: potency is the fitted concentration of half-maximal effect. In a few lines: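 Rat liver microsome (0.5 mg/mL final) and NADPH (0.5 mg/mL final) co-incubation with compounds for 16 h at 37 C on HCT-116 p53RE-bla cells; cytotoxicity taken from intracellular ATP luminescence.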
The nature of test [8]: p53 small molecule agonists, cell-based qHTS assay: qHTS cell viability counter screen (AID 1963581). Note: nearly all actives have a fitted effect of over 45% in size. In a few lines: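 Counter screen read by CellTiter-Glo luminescence (ATP content, 30 min at room temperature), run in the same wells as the beta-lactamase reporter read. HCT-116 p53RE-bla cells saw compounds for 16 h at 37 C.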
Test [9] concerns the target 5-hydroxytryptamine receptor 2A (Homo sapiens) (UniProt P28223). Put plainly: 5-hydroxytryptamine receptor 2A (HTR2A) small molecule agonists, cell-based qHTS assay (AID 1963587). Note: nearly all actives have a fitted effect of over 30% in size. In a few lines:
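Kinetic calcium-flux fluorescence (2 min, 1 sec intervals) after compound addition in agonist mode. HTR2A-CHO cells were cultured 18 h, then dye-loaded 1 h at 37 C.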

Test [10] concerns the target Muscarinic acetylcholine receptor M1 (Homo sapiens) (UniProt P11229). The test is described as follows: Cholinergic receptor muscarinic 1 (CHRM1) small molecule antagonists, cell-based qHTS assay (AID 1963588). Note: nearly all actives have a fitted effect of over 40% in size. A digest of the protocol: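 Compounds were tested at 15 concentrations in three independent runs. Dye-loaded CHRM1-CHO cells were exposed 5 min at room temperature before stimulation by acetylcholine added at 50nM. Intracellular calcium was read kinetically on FDSS for 3 min.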

Test [11] shares this target. Put plainly: Cholinergic receptor muscarinic 1 (CHRM1) small molecule agonists, cell-based qHTS assay (AID 1963589). Note: nearly all actives have a fitted effect of over 35% in size. In a few lines: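 Agonist-mode calcium-flux screen: compounds at 15 concentrations, three independent runs, were pin-transferred onto dye-loaded human CHRM1-CHO cells. Fluorescence was then recorded kinetically every second over minutes.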
A short description of test [12]: cAMP Responsive Elements (CRE) small molecule agonists, cell-based qHTS assay (AID 1963590). In a few lines: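 Agonist mode: compound added to CRE-bla HEK 293T cells (2,000/well, 18 h after plating) for 3 h at 37 C/5% CO2. Reporter activity detected via FRET beta-lactamase substrate, 2 h room-temperature loading.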
Test [13] is described as follows: cAMP Responsive Elements (CRE) small molecule antagonists, cell-based qHTS assay (AID 1963591; active = well fitted inhibition curve with a large enough effect in the signal ratio in the repeat runs, not every such curve was filed as active; the % refers to the signal ratio; note: potency is the fitted concentration of half-maximal effect). A digest of the protocol:
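Antagonist mode: compounds are added alongside the adenylyl cyclase activator NKH477 (0.25 uM final) to CRE-bla HEK293T cells for 3 h. LiveBLAzer FRET substrate, 2 h at room temperature, reports bla expression.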

Test [14] concerns the target Beta-2 adrenergic receptor (Homo sapiens) (UniProt P07550). Put plainly: Adrenergic beta2 receptor (ADRB2) small molecule antagonists, cell-based qHTS assay (AID 1963592). Note: series mostly up to about 92 µM; nearly all actives have a fitted effect of over 50% in size. A digest of the protocol: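 Assay format: CHO-ADRB2 cells, 18-20hr seeding at 37C/5% CO2, then compound plus 1nM isoproterenol agonist mix for 0.5hr RT. Homogeneous time-resolved fluorescence cAMP detection after 1hr, expressed as 665/615 nm ratio.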

Test [15] shares this target. The test is described as follows: Adrenergic beta2 receptor (ADRB2) small molecule agonists, cell-based qHTS assay (AID 1963593).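 Note: CHO cells stably overexpressing human ADRB2.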 A digest of the protocol:
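CHO cells stably over-expressing ADRB2 were plated overnight at 37C, then dosed with compounds plus a stimulation mix containing 100uM IBMX and 25uM Ro-20-1724 for 0.5hr at room temperature. cAMP was measured by HTRF competition, 1hr.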

In test [16] the target is D(2) dopamine receptor (Homo sapiens) (UniProt P14416). The test is described as follows: Dopamine D2 receptor (DRD2) small molecule agonists, cell-based qHTS assay (AID 1963594). Note: nearly all actives have a fitted effect of over 35% in size. A digest of the protocol: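 cAMP accumulation in DRD2-HEK293 cells measured by HTRF after 1 h detection; compounds added 10 min before NKH477 (200nM […]) forskolin-analogue stimulation, 30 min at room temperature, with Ro20-1724 present at 0.1 mM final.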
Sequence of D(2) dopamine receptor (Homo sapiens) (P14416 whole entry, looked up): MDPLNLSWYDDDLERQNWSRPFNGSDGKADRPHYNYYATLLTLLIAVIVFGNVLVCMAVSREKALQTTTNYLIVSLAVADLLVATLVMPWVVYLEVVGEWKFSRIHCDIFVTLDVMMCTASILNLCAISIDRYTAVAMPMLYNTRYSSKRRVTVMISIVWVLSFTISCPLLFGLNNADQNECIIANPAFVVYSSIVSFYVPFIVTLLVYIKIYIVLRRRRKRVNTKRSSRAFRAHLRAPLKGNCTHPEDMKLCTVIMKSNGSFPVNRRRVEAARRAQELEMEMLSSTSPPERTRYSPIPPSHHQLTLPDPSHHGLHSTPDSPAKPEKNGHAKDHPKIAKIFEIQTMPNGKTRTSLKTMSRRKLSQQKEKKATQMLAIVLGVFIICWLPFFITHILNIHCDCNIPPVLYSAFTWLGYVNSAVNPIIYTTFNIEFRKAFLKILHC

For test [17] the target is unchanged. Put plainly: Dopamine D2 receptor (DRD2) small molecule antagonists, cell-based qHTS assay (AID 1963595; active = well fitted inhibition curve with a large enough effect in the signal ratio in the repeat runs, with a control signal flat; the % refers to the signal ratio). In a few lines: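 DRD2-HEK293; 0.1 mM Ro20-1724; cpd 10 min RT; NKH477 200 nM + quinpirole 12 nM, 30 min RT; HTRF cAMP (cAMP-d2/anti-cAMP cryptate), 665/620 nm ratio after 1 h.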
Test [18] is described as follows: p53 small molecule agonists, cell-based qHTS assay (AID 1963582; active = well fitted activation curve with a large enough effect in the signal ratio in the repeat runs, not every such curve was filed as active; the % refers to the signal ratio). In a few lines:
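Read-out is beta-lactamase FRET fluorescence after 2 h at room temperature with LiveBLAzer B/G substrate. p53 response element-bla cells were treated 16 h at 37 C with compounds in DMSO, added 5 h after seeding.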

The target of test [19] is 5-hydroxytryptamine receptor 2A (Homo sapiens) (UniProt P28223). The test is described as follows: 5-hydroxytryptamine receptor 2A (HTR2A) small molecule antagonists, cell-based qHTS assay (AID 1963586). Note: nearly all actives have a fitted effect of over 45% in size. In a few lines: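 CHO cells stably expressing human HTR2A were plated for 18 h at 37 C, then loaded with calcium dye for 1 h. Compounds were preincubated 5 min at room temperature before DOI (4 nM solution) was added. Kinetic fluorescence was read for 3 min.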
Sequence of 5-hydroxytryptamine receptor 2A (Homo sapiens) (P28223 whole entry, looked up): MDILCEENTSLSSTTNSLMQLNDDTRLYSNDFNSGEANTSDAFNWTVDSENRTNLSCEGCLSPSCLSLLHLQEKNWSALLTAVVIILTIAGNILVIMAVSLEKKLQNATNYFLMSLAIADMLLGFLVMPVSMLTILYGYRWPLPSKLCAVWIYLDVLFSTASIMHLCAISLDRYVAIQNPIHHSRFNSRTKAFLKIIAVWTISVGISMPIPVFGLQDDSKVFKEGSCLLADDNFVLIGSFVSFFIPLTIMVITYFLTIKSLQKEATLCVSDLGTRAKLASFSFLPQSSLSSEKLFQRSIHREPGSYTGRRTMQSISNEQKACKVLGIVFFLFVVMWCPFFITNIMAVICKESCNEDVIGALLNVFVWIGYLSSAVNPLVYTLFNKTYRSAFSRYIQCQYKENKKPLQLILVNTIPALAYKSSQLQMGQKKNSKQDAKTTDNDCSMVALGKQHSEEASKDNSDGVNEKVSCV

Sequence of KiSS-1 receptor (Homo sapiens) (Q969F8 whole entry, looked up): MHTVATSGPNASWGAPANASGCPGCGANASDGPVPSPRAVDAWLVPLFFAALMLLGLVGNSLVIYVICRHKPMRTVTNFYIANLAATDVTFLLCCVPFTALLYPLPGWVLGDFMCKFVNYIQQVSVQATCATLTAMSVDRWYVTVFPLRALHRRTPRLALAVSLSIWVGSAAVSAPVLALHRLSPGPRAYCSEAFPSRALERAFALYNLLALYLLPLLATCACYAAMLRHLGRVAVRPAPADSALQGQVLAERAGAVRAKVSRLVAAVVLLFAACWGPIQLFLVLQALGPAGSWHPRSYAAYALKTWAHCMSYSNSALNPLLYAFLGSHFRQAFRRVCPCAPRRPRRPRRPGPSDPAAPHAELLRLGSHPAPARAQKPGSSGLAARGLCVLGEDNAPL
Sequence of Beta-2 adrenergic receptor (Homo sapiens) (P07550 whole entry, looked up): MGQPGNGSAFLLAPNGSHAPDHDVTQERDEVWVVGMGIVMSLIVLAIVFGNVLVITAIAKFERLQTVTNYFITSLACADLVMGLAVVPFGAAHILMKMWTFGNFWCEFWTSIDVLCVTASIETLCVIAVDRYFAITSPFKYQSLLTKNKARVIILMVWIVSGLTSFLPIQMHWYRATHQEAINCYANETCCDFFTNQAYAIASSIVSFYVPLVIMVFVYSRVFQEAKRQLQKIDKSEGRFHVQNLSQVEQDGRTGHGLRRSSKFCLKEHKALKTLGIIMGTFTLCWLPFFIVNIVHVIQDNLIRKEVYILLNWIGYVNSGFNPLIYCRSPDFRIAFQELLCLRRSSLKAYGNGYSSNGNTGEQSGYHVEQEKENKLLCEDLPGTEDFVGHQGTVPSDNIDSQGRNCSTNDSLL
Sequence of Gonadotropin-releasing hormone receptor (Homo sapiens) (P30968 whole entry, looked up): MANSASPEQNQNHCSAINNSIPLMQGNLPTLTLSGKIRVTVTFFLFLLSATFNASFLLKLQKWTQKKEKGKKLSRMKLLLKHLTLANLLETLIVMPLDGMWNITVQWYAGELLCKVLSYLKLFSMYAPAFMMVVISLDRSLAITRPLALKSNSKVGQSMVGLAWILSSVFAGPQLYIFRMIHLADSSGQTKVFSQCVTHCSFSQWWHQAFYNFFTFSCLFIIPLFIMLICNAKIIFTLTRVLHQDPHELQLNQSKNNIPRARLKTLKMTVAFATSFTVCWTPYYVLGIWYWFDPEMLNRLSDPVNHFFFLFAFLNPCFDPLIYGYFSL
Sequence of Muscarinic acetylcholine receptor M1 (Homo sapiens) (P11229 whole entry, looked up): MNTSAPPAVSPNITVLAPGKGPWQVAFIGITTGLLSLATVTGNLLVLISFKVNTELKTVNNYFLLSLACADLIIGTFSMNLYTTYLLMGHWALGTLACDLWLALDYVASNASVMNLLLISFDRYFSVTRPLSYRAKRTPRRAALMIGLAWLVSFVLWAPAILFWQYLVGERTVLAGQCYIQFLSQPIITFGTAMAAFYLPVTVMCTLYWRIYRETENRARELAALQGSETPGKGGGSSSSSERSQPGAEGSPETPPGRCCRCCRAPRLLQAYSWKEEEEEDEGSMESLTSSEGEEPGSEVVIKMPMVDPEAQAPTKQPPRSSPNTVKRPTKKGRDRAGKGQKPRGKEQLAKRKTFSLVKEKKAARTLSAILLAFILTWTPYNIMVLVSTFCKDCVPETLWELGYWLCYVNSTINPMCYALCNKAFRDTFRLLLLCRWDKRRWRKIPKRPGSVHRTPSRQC

As to `CCCCCCC(C)(C)S`, the Potency result in [1], in test [2], in [3], in [4], in test [5] and in test [6] was “inactive” throughout. The Potency result in test [7], in test [8], in test [9], in [10], in [11] and in test [12] was “inactive” throughout. For the same compound, the Potency result in test [13], in test [14], in test [15], in [16] and in [17] was “inactive” each time.
Turning to `CCOC(=O)CC(=O)OCC`, the Potency entry in test [1], in test [2], in test [3], in [4], in test [5] and in test [6] was “inactive” each time. Further, the Potency entry in [7], in test [18], in [19], in [9], in [10] and in test [11] was “inactive” each time. Further, the Potency entry in test [12], in test [13], in test [14], in test [15], in test [16] and in test [17] was “inactive” throughout.
For the compound `CC(C)C(=O)Nc1ccc([N+](=O)[O-])c(C(F)(F)F)c1`, the Potency result in [1], in test [2], in test [3], in test [4], in [5] and in test [6] was “inactive” each time. Also, the Potency entry in test [7], in test [8], in [13], in test [14], in test [16] and in test [17] was “inactive” throughout.
Turning to `CC1=CC2C3CC(C=C3C)C2C1` (stereo not given), the Potency result in [1], in [2], in test [3], in test [4], in test [5] and in test [6] was “inactive” throughout. In addition, the Potency result in test [7], in test [8], in test [19], in [9], in test [10] and in test [11] was “inactive” throughout. Also, the Potency result in [12], in [13], in test [14], in test [16] and in [17] was “inactive” in each case.
Take `CNC(=O)Oc1ccc2c(c1)[C@]1(C)CCN(C)[C@@H]1N2C`: the Potency entry in [1], in test [2], in test [3], in test [4], in [5] and in test [6] was “inactive” throughout. The Potency result in test [7], in test [8], in test [12], in test [13], in [14] and in [15] was “inactive” in each case. In addition, the Potency result in test [16] and in test [17] was “inactive” in each case.
On to `C/C=C/c1ccc(OC)cc1`, for which the Potency result in test [1], in [2], in test [3], in test [4], in test [5] and in test [6] was “inactive” in each case. Also, the Potency entry in test [7], in test [8], in test [19], in [10], in test [11] and in test [12] was “inactive” each time. The Potency result in test [13], in test [15], in test [16] and in [17] was “inactive” each time.
`CC(=O)O[C@]1(C(C)=O)CC[C@H]2[C@@H]3C=C(Cl)C4=CC(=O)[C@@H]5C[C@@H]5[C@]4(C)[C@H]3CC[C@@]21C`: the Potency result in [1], in test [2], in test [3], in test [4], in test [5] and in test [6] was “inactive” throughout. The Potency entry in test [7], in test [8], in test [14], in [15], in test [16] and in [17] was “inactive” throughout.
Consider `Oc1ccc(Cl)cc1Cc1cc(Cl)ccc1O`, for which the Potency in test [1] was 27.8 µM (active) and 61.1 µM (active); in test [2] it was “inactive and 33.5 µM (active)”; in test [6], 40.8 µM (active) and inactive; in test [7], 41.5 µM (active) and inactive; in test [13], 49.4 µM (active). Besides, the Potency entry in test [3], in test [4], in [5], in [19], in test [9] and in test [10] was “inactive” throughout. In addition, the Potency result in [11], in test [16] and in [17] was “inactive” each time.
